Only some compounds are listed: those with a hit (about 3.4% of all), similar ones and a draw of the others.
FBW7 activator – activators of human E3 ligase FBW7; Q969H0; AlphaScreen FBW7–phospho-cyclin E peptide binding, activator screen; normalized activity (activation), % at 26.1 µM; 650,000 tested, 0.13% active; AID 1259310; in the data active = normalized activity above about 1.9%;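 note: purified mutant Fbw7 with reduced substrate affinity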
MITF primary – blocks human microphthalmia-associated transcription factor; O75030; AlphaScreen MITF homodimerization, bead proximity signal; inhibition, % at 2.6 µM; 650,000 tested, 0.91% active; AID 1259374; in the data active = inhibition above about 50%;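 note: 0% = vehicle wells with protein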
GPR151 activ – activates the human receptor GPR151 | Q8TDV0 | PathHunter beta-arrestin GPR151 cells, luminescence | activation, % at 11.2 µM | 650,000 tested, 1% active; in the data active = activation above about 4.9%;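 note: 0% = median of compound wells and 100% = cells with positive control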
Target sequence (Q8TDV0 whole entry, looked up): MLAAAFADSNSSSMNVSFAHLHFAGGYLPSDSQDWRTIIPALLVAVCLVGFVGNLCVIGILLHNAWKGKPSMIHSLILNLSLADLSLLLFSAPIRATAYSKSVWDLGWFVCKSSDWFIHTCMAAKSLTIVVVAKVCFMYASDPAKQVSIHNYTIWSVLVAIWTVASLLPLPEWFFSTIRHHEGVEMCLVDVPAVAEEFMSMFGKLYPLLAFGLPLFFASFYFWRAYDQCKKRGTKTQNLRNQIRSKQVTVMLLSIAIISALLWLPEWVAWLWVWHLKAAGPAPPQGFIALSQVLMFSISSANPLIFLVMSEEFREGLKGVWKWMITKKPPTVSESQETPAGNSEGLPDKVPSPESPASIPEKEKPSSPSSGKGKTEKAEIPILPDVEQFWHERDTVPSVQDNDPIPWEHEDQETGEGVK
TEAD-YAP inh – TEAD-YAP interaction inhibition; AID 1259422; HEK-TIYL cells, TEAD-Gal4/YAP UAS-luciferase luminescence; 640,000 tested, 1.4% active; inhibition, % at 9.12 µM; in the data active = inhibition above about 32%;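 note: 0% = median of test compound wells and 100% = reference inhibitor wells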
* = called active by the depositor.

SMILES | FBW7 activator | MITF primary | GPR151 activ | TEAD-YAP inh
COC(=O)C1=C(C)OC(N)=C(C#N)C1c1ccccc1C(F)(F)F (stereo not given) | 0 | -8 | -1 | 2
Cc1nn(-c2ccccc2)c2c1C(c1ccccc1Cl)C(C#N)=C(N)O2 (stereo not given) | -1 | 18 | -2 | -4
CCCN(c1ccc(OCC)cc1)c1ncnc2nc[nH]c12 | 1 | 9 | -1 | 18
COc1cccc(-c2ccc(NC(=O)C3CCCN(C(=O)c4ccoc4)C3)cc2)c1 (stereo not given) | 0 | 1 | 0 | 1
COc1ccc2cc(-c3cc(C(=O)N4CCN(CCO)CC4)c4ccccc4n3)ccc2c1 | 0 | -1 | -1 | 70*
Cc1ccc(N(CC(O)Cn2c3ccccc3c3ccccc32)S(=O)(=O)c2ccc(C)cc2)cc1 (stereo not given) | 0 | -6 | -2 | -11
COc1cc(NC(=O)c2ccc3nc(-c4ccc(N5CCN(C)CC5)cc4)sc3c2)cc(OC)c1OC | 0 | 11 | -2 | 62*
Oc1c(CN2CCOCC2)ccc2cccnc12 | -1 | 95* | 1 | 16
COc1ccc(CCNC(=O)N2C(=O)C=CC2=O)cc1OC | 0 | 6 | 0 | -1
COc1cc(C(=O)Nc2ccccc2C(=O)NCCc2ccccc2)cc(OC)c1OC | 0 | -8 | 0 | 39*
COc1cc(/C(C)=N/NC(=O)c2n[nH]c3c2CCC3)ccc1O | 0 | 1 | 1 | 35*
NCCC(=O)NC(c1ccc(Cl)cc1)c1nc2ccc(-c3cn[nH]c3)cc2c(=O)[nH]1 (stereo not given) | 0 | 7 | -2 | 3
O=C(O)c1ccc(CS(=O)(=O)c2ccc(Br)cc2)o1 | 0 | 41 | 0 | 0
COc1ccc(OC)c(NC(=O)C2CCCC2)c1 | 25* | 8 | 0 | -3
CC(=O)Nc1ccc(Nc2cc(C)nc(NCCN3CCOCC3)n2)cc1 | 0 | 6 | 0 | 5
Cc1cc2nc3ccc(N(C)C)cc3nc2cc1N | 0 | 58* | -6 | 32*
COc1ccc(-n2c(C)nn(CC#N)c2=O)cc1OC | 0 | -6 | 1 | 3
CCOc1cccc(-c2cc(C(=O)N/N=C(\C)c3cccs3)[nH]n2)c1 | 0 | 14 | 1 | -10
CCC(=O)Nc1ccc(NC(=O)CSc2nc(C)c(CC)c(=O)[nH]2)cc1C | 0 | 18 | -1 | 18
CNCc1ccc(-c2ccc(Br)cc2)o1 | 0 | 11 | 0 | -3
Cc1cncc2cccc(NC3CCCN(C(=O)C(O)c4ccc(Br)cc4)C3)c12 (stereo not given) | 0 | 2 | 2 | 47*
CCCc1cc(C(=O)Nc2ccc(F)cc2F)no1 | 0 | 1 | -2 | -31
O=C(Nc1nccs1)c1cc2ccccc2o1 | 0 | -7 | -9 | 58*
Cc1c(C(=O)OCC(C)C)[nH]c2c1C(=O)CC(c1ccco1)C2 (stereo not given) | 0 | 3 | 2 | 49*
Cc1[nH]c2ccccc2c1CCNC(=O)/C(=C/c1ccccc1)NC(=O)c1ccccc1Cl | 0 | -6 | 0 | 20
SMILES | FBW7 activator | MITF primary | GPR151 activ | TEAD-YAP inh
Cc1ccc(NC(=O)Cn2c(C)cc(=O)c3ccccc32)cc1C | 1 | 10 | 3 | 45*
COC(=O)c1ccc(Nc2nnc(-c3ccc(C)c(S(=O)(=O)NCCO)c3)c3ccccc23)cc1 | 0 | 12 | -2 | -13
CCCCN1C(=O)c2cccc3c(N4CCCC4)ccc(c23)C1=O | 0 | -7 | 1 | -15
O=C(Nc1ccc(Cl)c(-c2nc3ccccc3o2)c1)c1cccnc1 | 0 | 15 | 1 | -3
COc1ccc(N2C(=O)/C(=C\c3ccc([N+](=O)[O-])o3)C(=O)NC2=S)cc1 | 0 | 79* | -1 | 5
O=C(Nc1ccc(O)cc1)c1ccccc1Br | 0 | -1 | 0 | 76*
CCCCNC(=O)c1cc(COc2cccc3cnccc23)on1 | 0 | 1 | 2 | 14
CC(C)N(CCNC(=O)c1cnc(Oc2ccccc2)s1)C(C)C | 0 | 42 | -1 | 5
CSc1ccc(-c2ccc3c(c2)CC(CNC(=O)c2ccncc2)O3)cc1 (stereo not given) | 0 | -4 | 1 | 11
Cc1[nH]ncc1-c1ccc2nc(C3COc4ccccc4C3)[nH]c(=O)c2c1 (stereo not given) | 1 | 17 | -2 | 50*
O=C(O)C1CC(=O)N(CCN2CC(C(=O)O)CC2=O)C1 (stereo not given) | 0 | 12 | 0 | 3
COc1ccc(C2C=C(c3ccc(C)cc3)Nc3ncnn32)c(OC)c1OC (stereo not given) | 0 | 15 | 0 | 47*
O=C(Nc1ccccc1Cl)N(CCO)Cc1cc2cc3c(cc2[nH]c1=O)OCCO3 | 0 | 5 | 1 | 10
Nc1ncnc(N2CCCCC2)c1[N+](=O)[O-] | 0 | -1 | -1 | 37*
CN(C(=O)c1cc(COc2cccc3cnccc23)on1)C1CCCCC1 | 0 | -9 | -1 | 43*
O=[N+]([O-])c1ccc(N2CCN(Cc3ccoc3)CC2)cc1 | 0 | 8 | 0 | -1
COc1ccc(N2CCN(c3ncnc4c3cnn4CCNC(=O)c3cccs3)CC2)cc1 | 0 | -7 | 1 | 37*
CCN1CCN(CCCOc2ccc(OCc3ccccc3)cc2)CC1 | 0 | 34 | 0 | -13
O=C(O)/C=C/c1cccc(N2C(=O)C3C4C=CC(C4)C3C2=O)c1 (stereo not given) | 0 | 8 | 1 | 3
Cc1cccc(N(C)S(=O)(=O)c2ccc3c(c2)oc(=O)n3C)c1 | 0 | 13 | -1 | 46*
CC(C)[C@H]1NC(=O)[C@H]2CN(Cc3ccc(CN4CCCCC4)s3)CCN2C1=O | 1 | 19 | -1 | 0
COc1ccc(C(=O)Nc2ccccc2)cc1S(=O)(=O)N1CCCc2ccccc21 | 0 | 32 | -1 | 19
CCOc1ccc(CC(=O)Nc2ccccc2)cc1OCC | 0 | -7 | -1 | -12
COc1ccc(NC(=O)COc2ccccc2C(C)(C)C)cc1OC | 0 | 7 | 3 | 43*
CCCCNC(=O)c1cc(-c2cccc(O)c2)on1 | 0 | 9 | 0 | 36*
Cc1ccc(-c2c3cc(O)c(=O)cc-3oc3cc(O)c(O)cc23)cc1 | 0 | 102* | 1 | 5
Cc1nc2sc3c(c2c2nnc(SCC(N)=O)n12)CCCC3 | 0 | -9 | 0 | -15
Cc1ccc(Cl)c(OCC(=O)N(CC(N)=O)C(C)C)c1 | 0 | -9 | 2 | 9

From PubChem
